Source: ChEMBL document CHEMBL4513141, “CO-ADD screening of NIH (USA) - Clinical Collection” (2021)
Results with a measured potency or affinity are listed apart.

The compounds below were run on Escherichia coli. Details: Concentration 20 uM; ASSAY_TEST Inhibition of Bacterial Growth; detection method Absorption (OD600); MEDIA CAMHB; plate type 384well; NBS; CORNING #3640; time 18 hr.

| Structure (SMILES) | Inhibition |
| --- | --- |
| NS(=O)(=O)Cc1noc2ccccc12 [ZONISAMIDE] | 0.42% |
| CS(=O)(=O)O.Cc1c(O)cccc1C(=O)N[C@@H](CSc1ccccc1)[C@H](O)CN1C[C@H]2CCCC[C@H]2C[C@H]1C(=O)NC(C)(C)C [NELFINAVIR MESYLATE] | 1.35% |
| Cc1cccc(C)c1OCC(C)N.Cl (stereo not given) [MEXILETINE HYDROCHLORIDE] | 3.59% |
| CC[C@]1(O)C[C@@H]2CN(CCc3c([nH]c4ccccc34)[C@@](C(=O)OC)(c3cc4c(cc3OC)N(C=O)[C@H]3[C@@](O)(C(=O)OC)[C@H](OC(C)=O)[C@]5(CC)C=CCN6CC[C@]43[C@@H]65)C2)C1.O=S(=O)(O)O | -3.68% |
| Clc1ccc2c(c1)C(N1CCNCC1)=Nc1ccccc1O2 [AMOXAPINE] | 7% |
| CC(C)OC(=O)CCC/C=C\C[C@@H]1[C@@H](CC[C@@H](O)CCc2ccccc2)[C@H](O)C[C@@H]1O [LATANOPROST] | 1.96% |
| CCCC1O[C@@H]2C[C@H]3[C@@H]4CCC5=CC(=O)C=C[C@]5(C)[C@H]4[C@@H](O)C[C@]3(C)[C@]2(C(=O)CO)O1 (stereo not given in full) [BUDESONIDE] | -1.42% |
| CCOC(=O)c1ccc(OC(=O)CCCCCN=C(N)N)cc1.CS(=O)(=O)O | -0.78% |
| COc1ccc(C(=O)NCc2ccc(OCCN(C)C)cc2)cc1OC.Cl | 2.89% |
| CN(CCOc1ccc(NS(C)(=O)=O)cc1)CCc1ccc(NS(C)(=O)=O)cc1 [DOFETILIDE] | 6.72% |
